# Measurements from PubChem BioAssay (EPA / NIEHS).
# Results filed as inconclusive are left out. Calls of active or inactive are those of the source. How the source made its calls, unless noted: active means hit-call score of the fitted dose curve at least 0.9, where 1 is the maximum; inconclusive means response in the unintended direction; inactive means score below 0.9.
# Experiments:
# [1] = target: human Serotonin, 5-Hydroxytryptamine Receptor 3 (5HT3), HTR3A (gene 3359) (UniProt P46098); test: NVS_LGIC_h5HT3: NovaScreen (NVS) Ligand-Gated Ion Channel Assay for human Serotonin, 5-Hydroxytryptamine Receptor 3 (5HT3) (AID 2283325)
# Method in brief: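 Initially tested at 25 uM in duplicate, then up to 50 uM in concentration-response for actives, compounds competed with a radioligand for HEK293-derived human 5-HT3 receptor. Bound counts were measured by filtration and scintillation at 1 h; loss of signal versus DMSO.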
# [2] = target: bovine Gamma-Aminobutyric Acid Type A Receptor BDZ, alpha 1 site (GABARa1), GABRA1 (gene 780973) (UniProt P08219); test: NVS_LGIC_bGABARa1: NovaScreen (NVS) Ligand-Gated Ion Channel Assay for bovine Gamma-Aminobutyric Acid Type A Receptor BDZ, alpha 1 site (GABARa1) (AID 2283321)
# Method in brief: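 Bovine cortex membrane preparation, benzodiazepine site on GABA-A alpha1; specific radioligand displacement read after 0.75 h by filtration and scintillation. Screen at 25 uM, then singleton titrations up to 50 uM; DMSO baseline.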
# [3] = target: rat Gamma-Aminobutyric Acid Type A Receptor BDZ, alpha 6 site (GABARa6), Gabra6 (gene 29708) (UniProt P30191); test: NVS_LGIC_rGABARa6: NovaScreen (NVS) Ligand-Gated Ion Channel Assay for rat Gamma-Aminobutyric Acid Type A Receptor BDZ, alpha 6 site (GABARa6) (AID 2283339)
# Method in brief: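 Actives from a 25 uM duplicate screen were retested in concentration series (max 50 uM). Specific radioligand displacement from rat cerebellar membranes was counted by filter-based scintillation at 1 h; DMSO served as baseline.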
# [4] = NVS_IC_rCaDHPRCh_L: NovaScreen (NVS) Ion Channel Assay for rat Calcium Channel, Type L, Dihydropyridine Site (CaDHPRCh_L) (AID 2283320)
# Method in brief: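 Rat cortex membrane preparation; dihydropyridine-site radioligand displacement read 1 h post-dose by filtration and scintillation. Primary single-point screen 25 uM in duplicate, then concentration series to 50 uM maximum; DMSO as negative control.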
# [5] = target: Sodium channel protein type 1 subunit alpha (Rattus norvegicus) (UniProt P04774); test: NVS_IC_rNaCh_site2: NovaScreen (NVS) Ion Channel Assay for rat Sodium Channel, Site 2 (NaCh) (AID 2283322);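 further: hit means loss of radioligand binding signal relative to DMSO so AC50 marks displacement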
# Method in brief: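 Initial duplicate single-point testing at 25 uM, followed by concentration-response runs for actives. Binding of radioligand to rat forebrain membranes quantified after 1 h via filter-based radiodetection.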
# [6] = target: rat Gamma-Aminobutyric Acid Type A Receptor, Non-Selective (GABAR-NonSelective), Gabra1 (gene 29705) (UniProt P62813); test: NVS_LGIC_rGABAR_NonSelective: NovaScreen (NVS) Ligand-Gated Ion Channel Assay for rat Gamma-Aminobutyric Acid Type A Receptor, Non-Selective (GABAR-NonSelective) (AID 2283326)
# Method in brief: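 Compounds were first screened in duplicate at 25 uM, with actives run as singleton concentration series (max 50 uM). Binding of a radioligand to rat whole-brain GABA-A preparation was measured by filtration and scintillation counting after 1 h, DMSO baseline.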
# [7] = target: Voltage-gated inwardly rectifying potassium channel KCNH2 (Homo sapiens) (UniProt Q12809); test: NVS_IC_hKhERGCh: NovaScreen (NVS) Ion Channel Assay for human Potassium Channel ERG (KhERGCh) (AID 2283333)
# Method in brief: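 Membranes from CHO cells expressing human ERG; displacement of radioligand measured by filtration and scintillation after 0.75 h. Single-concentration duplicate screen at 25 uM, then concentration-response for actives; DMSO baseline.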
# [8] = NVS_IC_rCaBTZCHL: NovaScreen (NVS) Ion Channel Assay for Calcium Channel, Type L, Benzothiazepine Site (CaBTZCHL) (AID 2283337)
# Method in brief: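 Rat cortical membrane preparation, cell-free. Radioligand displaced by test chemical; 1.5 h incubation; filtration, scintillation count. DMSO = negative control/baseline. Primary: duplicate, 25 uM; secondary: concentration series.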
# [9] = target: rat Glutamate, AMPA Site (AMPA), Gria1 (gene 50592) (UniProt P19490); test: NVS_LGIC_rAMPA: NovaScreen (NVS) Ligand-Gated Ion Channel Assay for rat Glutamate, AMPA Site (AMPA) (AID 2283324)
# Method in brief: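 Screening at 25 uM in duplicate preceded concentration series reaching 50 uM for qualifying compounds. Radioligand displacement on rat forebrain membranes, 1 h, filter-based scintillation readout; reduced binding relative to DMSO.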
# [10] = target: bovine Gamma-Aminobutyric Acid Type A Receptor Agonist (GABAR Agonist), GABRA1 (gene 780973) (UniProt P08219); test: NVS_LGIC_bGABAR_Agonist: NovaScreen (NVS) Ligand-Gated Ion Channel Assay for bovine Gamma-Aminobutyric Acid Type A Receptor Agonist (GABAR Agonist) (AID 2283338)
# Method in brief: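 Radioligand binding to bovine cerebellar membranes in agonist format, read by filter-based scintillation counting after 1 h. Primary screen in duplicate at 25 uM, with actives followed in concentration series. Gain of signal versus DMSO.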
# [11] = target: rat Peripheral-type Benzodiazepine Receptor (PBR), Tspo (gene 24230) (UniProt P16257); test: NVS_MP_rPBR: NovaScreen (NVS) Membrane Protein Assay for rat Peripheral-type Benzodiazepine Receptor (PBR) (AID 2283335)
# Method in brief: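 Single-concentration duplicate screening at 25 uM preceded concentration-series retesting of actives. Binding of a specific radioligand to rat kidney membrane PBR was read by filtration radiodetection after 1 h, with plate-wise positive and negative controls.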
# [12] = target: rat Oxytocin Receptor (OXT), Oxtr (gene 25342) (UniProt P70536); test: NVS_GPCR_rOXT: NovaScreen (NVS) G Protein-Coupled Receptor Assay for rat Oxytocin Receptor (OXT) (AID 2283330)
# Method in brief: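 Binding to rat uterine membrane receptor was followed by scintillation counting of filter-trapped radioligand after 1 h. A 25 uM duplicate single-point screen preceded concentration series with a top of 50 uM. Signal loss was analysed relative to DMSO.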
# [13] = target: human Peripheral-type Benzodiazepine Receptor (PBR), TSPO (gene 706) (UniProt P30536); test: NVS_MP_hPBR: NovaScreen (NVS) Membrane Protein Assay for human Peripheral-type Benzodiazepine Receptor (PBR) (AID 2283331);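 further: hits reduce radioligand binding relative to DMSO baseline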
# Method in brief: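 Cell-free radioligand displacement, human colonic membranes, 1 h exposure. Filter radiodetection read-out. Single-concentration duplicates (25 uM), then concentration-response for actives; DMSO negative control.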
# [14] = target: Small conductance calcium-activated potassium channel protein 1 (Rattus norvegicus) (UniProt P70606); test: NVS_IC_rKCaCh: NovaScreen (NVS) Ion Channel Assay for rat Potassium Channel, Ca2+ Act., VI (KCaCh) (AID 2283336)
# Method in brief: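 Filter-based scintillation counting of radioligand bound to rat forebrain membrane preparations, measured 1 h after compound addition. Primary screen used 25 uM in duplicate, with concentration-response follow-up; signal decrease relative to DMSO marks activity.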
# [15] = target: rat Thyrotropin Releasing Hormone Receptor (TRH), Trhr (gene 25570) (UniProt Q01717); test: NVS_GPCR_rTRH: NovaScreen (NVS) G Protein-Coupled Receptor Assay for rat Thyrotropin Releasing Hormone Receptor (TRH) (AID 2283329);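 further: hit means lower bound tracer signal versus DMSO baseline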
# Method in brief: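 Competitive radioligand binding on rat forebrain membrane preparations, with filtration and scintillation readout after 4 h. Primary testing in duplicate at 25 uM; actives confirmed in concentration-response. DMSO defined baseline.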
# [16] = target: human Androgen Receptor (AR), AR (gene 367) (UniProt P10275); test: NVS_NR_hAR: NovaScreen (NVS) Nuclear Receptor Binding Assay for human Androgen Receptor (AR) (AID 2283332)
# Method in brief: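 LnCAP cell-free extract; radioligand displacement read by scintillation counting after 20 h. Primary screen single concentration 25 uM in duplicate, actives then run as concentration series; loss-of-signal fitted relative to DMSO baseline.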
# [17] = target: Glutamate receptor ionotropic, kainate 1 (Rattus norvegicus) (UniProt P22756); test: NVS_IC_rKAR: NovaScreen (NVS) Ion Channel Assay for rat Kainic Acid Receptors (KAR) (AID 2283334; active means hit-call score of the fitted dose curve at least 0.9, where 1 is the maximum; inactive means score below 0.9)
# Method in brief: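 Rat forebrain membrane preparation incubated 1 h with radioligand and test chemical; bound signal read by filtration and scintillation. Single-concentration screen at 25 uM, then concentration series to 50 uM maximum.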
# Chain of human Serotonin, 5-Hydroxytryptamine Receptor 3 (5HT3), HTR3A (gene 3359) (P46098 whole entry, looked up): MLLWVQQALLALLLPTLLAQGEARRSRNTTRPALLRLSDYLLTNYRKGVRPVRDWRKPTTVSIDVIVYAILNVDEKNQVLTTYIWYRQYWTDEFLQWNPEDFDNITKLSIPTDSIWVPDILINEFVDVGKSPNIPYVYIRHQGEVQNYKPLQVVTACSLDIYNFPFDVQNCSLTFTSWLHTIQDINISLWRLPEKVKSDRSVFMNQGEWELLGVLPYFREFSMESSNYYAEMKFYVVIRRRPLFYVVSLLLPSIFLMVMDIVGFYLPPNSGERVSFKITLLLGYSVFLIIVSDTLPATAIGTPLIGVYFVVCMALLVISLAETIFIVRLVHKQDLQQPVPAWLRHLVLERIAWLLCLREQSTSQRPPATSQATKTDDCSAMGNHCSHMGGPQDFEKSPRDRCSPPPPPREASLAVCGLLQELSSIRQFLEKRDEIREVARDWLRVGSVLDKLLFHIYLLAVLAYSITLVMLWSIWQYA
# Chain of Voltage-gated inwardly rectifying potassium channel KCNH2 (Homo sapiens) (Q12809 whole entry, looked up): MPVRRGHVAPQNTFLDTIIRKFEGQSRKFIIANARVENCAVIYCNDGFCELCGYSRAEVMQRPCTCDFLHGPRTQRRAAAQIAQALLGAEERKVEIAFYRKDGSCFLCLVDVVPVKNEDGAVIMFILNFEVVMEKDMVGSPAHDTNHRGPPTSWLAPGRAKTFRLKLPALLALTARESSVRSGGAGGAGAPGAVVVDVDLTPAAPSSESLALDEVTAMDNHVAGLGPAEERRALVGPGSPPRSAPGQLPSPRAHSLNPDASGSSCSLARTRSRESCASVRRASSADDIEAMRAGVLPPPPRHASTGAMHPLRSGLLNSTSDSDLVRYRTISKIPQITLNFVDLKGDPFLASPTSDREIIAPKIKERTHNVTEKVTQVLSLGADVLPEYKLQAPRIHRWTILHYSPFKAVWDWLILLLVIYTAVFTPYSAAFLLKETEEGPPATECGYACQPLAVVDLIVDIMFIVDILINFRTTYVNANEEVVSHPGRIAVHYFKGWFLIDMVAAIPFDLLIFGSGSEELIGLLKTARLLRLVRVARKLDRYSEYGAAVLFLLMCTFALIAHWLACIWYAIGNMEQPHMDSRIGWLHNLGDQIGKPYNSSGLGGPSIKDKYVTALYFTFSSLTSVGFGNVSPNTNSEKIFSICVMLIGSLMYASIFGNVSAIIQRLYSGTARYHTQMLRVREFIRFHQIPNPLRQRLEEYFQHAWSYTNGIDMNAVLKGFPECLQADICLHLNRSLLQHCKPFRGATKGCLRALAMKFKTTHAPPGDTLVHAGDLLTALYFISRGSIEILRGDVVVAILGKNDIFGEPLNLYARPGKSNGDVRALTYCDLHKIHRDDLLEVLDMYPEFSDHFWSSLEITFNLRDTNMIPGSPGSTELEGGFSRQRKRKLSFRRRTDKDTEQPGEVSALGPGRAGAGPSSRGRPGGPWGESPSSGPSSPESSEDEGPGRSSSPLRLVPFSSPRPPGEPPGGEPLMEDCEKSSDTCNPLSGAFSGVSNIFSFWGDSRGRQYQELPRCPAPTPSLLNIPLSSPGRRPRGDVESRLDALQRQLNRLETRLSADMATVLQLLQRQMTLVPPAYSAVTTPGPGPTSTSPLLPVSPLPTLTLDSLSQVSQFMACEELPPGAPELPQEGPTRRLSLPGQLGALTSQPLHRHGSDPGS
# Chain of rat Gamma-Aminobutyric Acid Type A Receptor, Non-Selective (GABAR-NonSelective), Gabra1 (gene 29705) (P62813 whole entry, looked up): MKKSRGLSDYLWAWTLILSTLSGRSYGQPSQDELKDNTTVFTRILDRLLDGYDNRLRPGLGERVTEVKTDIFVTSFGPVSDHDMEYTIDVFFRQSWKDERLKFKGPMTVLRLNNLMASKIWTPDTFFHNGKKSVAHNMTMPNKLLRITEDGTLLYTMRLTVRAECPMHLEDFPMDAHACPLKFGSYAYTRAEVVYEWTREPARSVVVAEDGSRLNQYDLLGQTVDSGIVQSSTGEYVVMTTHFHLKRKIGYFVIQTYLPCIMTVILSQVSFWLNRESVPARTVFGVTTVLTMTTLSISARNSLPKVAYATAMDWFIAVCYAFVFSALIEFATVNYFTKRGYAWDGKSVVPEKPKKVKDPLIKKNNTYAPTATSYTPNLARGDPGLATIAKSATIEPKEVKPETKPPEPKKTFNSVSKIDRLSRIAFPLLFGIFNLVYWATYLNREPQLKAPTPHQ
# Chain of bovine Gamma-Aminobutyric Acid Type A Receptor Agonist (GABAR Agonist), GABRA1 (gene 780973) (P08219 whole entry, looked up): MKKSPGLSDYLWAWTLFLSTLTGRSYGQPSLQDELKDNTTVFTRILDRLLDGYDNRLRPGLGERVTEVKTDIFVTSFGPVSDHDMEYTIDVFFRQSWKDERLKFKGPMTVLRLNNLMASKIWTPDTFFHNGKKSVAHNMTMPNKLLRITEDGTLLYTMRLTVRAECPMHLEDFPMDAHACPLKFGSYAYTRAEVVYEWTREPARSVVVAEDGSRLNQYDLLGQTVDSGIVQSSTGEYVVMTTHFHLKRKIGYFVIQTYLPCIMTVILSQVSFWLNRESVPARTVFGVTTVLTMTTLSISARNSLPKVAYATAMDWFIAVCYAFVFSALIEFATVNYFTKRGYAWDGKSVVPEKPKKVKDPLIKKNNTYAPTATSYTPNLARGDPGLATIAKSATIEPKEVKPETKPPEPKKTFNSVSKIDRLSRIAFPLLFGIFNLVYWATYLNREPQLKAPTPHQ
# Chain of Small conductance calcium-activated potassium channel protein 1 (Rattus norvegicus) (P70606 whole entry, looked up): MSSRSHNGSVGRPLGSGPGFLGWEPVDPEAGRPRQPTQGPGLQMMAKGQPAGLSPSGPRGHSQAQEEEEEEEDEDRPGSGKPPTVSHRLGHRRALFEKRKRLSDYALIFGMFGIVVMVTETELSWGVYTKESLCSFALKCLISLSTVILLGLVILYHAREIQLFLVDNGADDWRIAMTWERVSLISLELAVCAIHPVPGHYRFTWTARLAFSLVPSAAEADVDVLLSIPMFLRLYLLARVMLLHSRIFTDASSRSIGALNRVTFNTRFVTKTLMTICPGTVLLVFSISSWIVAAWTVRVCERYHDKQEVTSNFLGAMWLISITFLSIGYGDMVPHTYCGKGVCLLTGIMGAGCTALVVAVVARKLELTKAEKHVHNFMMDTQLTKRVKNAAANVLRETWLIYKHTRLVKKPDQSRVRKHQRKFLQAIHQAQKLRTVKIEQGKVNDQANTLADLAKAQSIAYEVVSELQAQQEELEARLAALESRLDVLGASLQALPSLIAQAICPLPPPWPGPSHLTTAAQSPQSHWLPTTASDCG
# Chain of Glutamate receptor ionotropic, kainate 1 (Rattus norvegicus) (P22756 whole entry, looked up): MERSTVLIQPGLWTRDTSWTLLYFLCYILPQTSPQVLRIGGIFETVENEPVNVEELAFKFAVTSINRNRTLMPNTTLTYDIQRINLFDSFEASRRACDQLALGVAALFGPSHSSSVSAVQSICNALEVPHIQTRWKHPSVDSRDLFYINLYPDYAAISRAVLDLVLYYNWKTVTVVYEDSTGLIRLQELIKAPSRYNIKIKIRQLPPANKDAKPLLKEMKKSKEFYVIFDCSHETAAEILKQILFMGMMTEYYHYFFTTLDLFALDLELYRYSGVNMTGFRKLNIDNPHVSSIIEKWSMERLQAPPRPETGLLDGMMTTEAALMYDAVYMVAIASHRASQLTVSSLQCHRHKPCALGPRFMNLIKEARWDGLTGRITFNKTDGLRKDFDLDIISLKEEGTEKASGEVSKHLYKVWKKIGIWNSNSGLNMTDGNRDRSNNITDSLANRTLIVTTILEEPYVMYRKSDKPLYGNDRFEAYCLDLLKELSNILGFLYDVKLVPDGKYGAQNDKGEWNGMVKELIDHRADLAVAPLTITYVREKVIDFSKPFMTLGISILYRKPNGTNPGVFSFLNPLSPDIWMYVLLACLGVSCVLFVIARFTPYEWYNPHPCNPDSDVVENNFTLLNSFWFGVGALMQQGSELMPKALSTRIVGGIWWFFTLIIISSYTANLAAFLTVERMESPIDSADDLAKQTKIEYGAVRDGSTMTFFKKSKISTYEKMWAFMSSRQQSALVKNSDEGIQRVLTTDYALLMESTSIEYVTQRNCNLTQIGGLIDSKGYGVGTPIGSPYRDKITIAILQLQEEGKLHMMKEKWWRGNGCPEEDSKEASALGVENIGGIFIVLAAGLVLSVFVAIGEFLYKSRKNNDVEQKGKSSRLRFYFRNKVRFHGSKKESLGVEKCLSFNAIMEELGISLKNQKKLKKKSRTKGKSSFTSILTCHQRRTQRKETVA
# Chain of rat Peripheral-type Benzodiazepine Receptor (PBR), Tspo (gene 24230) (P16257 whole entry, looked up): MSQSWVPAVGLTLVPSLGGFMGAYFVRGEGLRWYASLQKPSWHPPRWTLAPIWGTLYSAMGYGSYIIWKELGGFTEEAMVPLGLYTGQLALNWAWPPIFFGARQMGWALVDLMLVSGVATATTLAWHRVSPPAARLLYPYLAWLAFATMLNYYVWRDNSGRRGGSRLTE
# Chain of rat Thyrotropin Releasing Hormone Receptor (TRH), Trhr (gene 25570) (Q01717 whole entry, looked up): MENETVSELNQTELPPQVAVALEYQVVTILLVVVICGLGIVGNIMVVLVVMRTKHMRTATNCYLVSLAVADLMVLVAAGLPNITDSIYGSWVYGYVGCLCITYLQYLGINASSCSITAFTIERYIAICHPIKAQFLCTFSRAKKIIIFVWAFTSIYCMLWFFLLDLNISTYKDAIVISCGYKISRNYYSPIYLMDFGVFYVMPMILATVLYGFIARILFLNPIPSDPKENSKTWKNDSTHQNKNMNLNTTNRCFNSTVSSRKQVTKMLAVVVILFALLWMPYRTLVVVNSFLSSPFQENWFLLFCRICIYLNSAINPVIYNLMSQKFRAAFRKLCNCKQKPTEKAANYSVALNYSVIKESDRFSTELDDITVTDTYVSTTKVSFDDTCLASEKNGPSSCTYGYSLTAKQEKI
# Chain of human Peripheral-type Benzodiazepine Receptor (PBR), TSPO (gene 706) (P30536 whole entry, looked up): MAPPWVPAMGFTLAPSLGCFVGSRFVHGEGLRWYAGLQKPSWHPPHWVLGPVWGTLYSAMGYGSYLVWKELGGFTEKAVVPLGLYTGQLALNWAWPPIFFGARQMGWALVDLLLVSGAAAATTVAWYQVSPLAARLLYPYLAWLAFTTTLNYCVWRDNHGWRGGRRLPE
smiles,measurement,setting,value
c1ccc(N=Nc2ccccc2)cc1,outcome,[1],inactive
Cc1ccc(N)c(N)c1,outcome,[2],inactive
same,outcome,[3],inactive
CCOC(=O)[C@]1(c2ccccc2)Oc2ccccc2[C@@H]1N,AC50,[4],6.77 µM (active)
same,AC50,[5],2.3 µM (active)
same,AC50,[6],1.08 µM (active)
same,AC50,[7],1.44 µM (active)
same,AC50,[8],7.25 µM (active)
CCC[CH2][Sn]([Cl])([CH2]CCC)[CH2]CCC,AC50,[4],11.6 µM (active)
same,AC50,[5],17.7 µM (active)
same,outcome,[9],inactive
same,AC50,[7],4.03 µM (active)
same,AC50,[8],16.2 µM (active)
same,outcome,[10],inactive
COP(=S)(OC)SCN1C(=O)c2ccccc2C1=O,outcome,[5],inactive
same,AC50,[11],11.3 µM (active)
O=C(N[C@H](c1ccccc1)[C@@H]1CN2CCC1CC2)c1c(Cl)ccc(C(F)(F)F)c1Cl,AC50,[5],0.113 µM (active)
same,AC50,[6],0.238 µM (active)
same,outcome,[12],inactive
same,outcome,[13],inactive
same,outcome,[7],inactive
same,outcome,[11],inactive
same,outcome,[14],inactive
same,AC50,[8],3.07 µM (active)
CCCCCCCCCCCCCN1CC(C)OC(C)C1 (stereo not given),outcome,[5],inactive
same,outcome,[10],inactive
Cc1cccc(N)c1N,outcome,[1],inactive
Nc1ccc(N=Nc2ccccc2)cc1,AC50,[1],11.4 µM (active)
same,outcome,[7],inactive
Brc1ccc(Oc2ccccc2)cc1,outcome,[1],inactive
OCCCBr,outcome,[15],inactive
Nc1ccc(Cl)cc1N,outcome,[16],inactive
C1=Cc2cccc3cccc1c23,outcome,[17],inactive
CCOc1cccc(C2(N3CCN(c4ccccc4)CC3)CCC(C)CC2)c1 (stereo not given),outcome,[17],inactive
C[N+](C)(C)CC1CO1 (stereo not given),outcome,[14],inactive
